# Experimental data reported in PubChem BioAssay AID686979 (National Center for Advancing Translational Sciences (NCATS), 2013).
# The campaign covered roughly 420,000 compounds. About 50,000 (12%) were called active. Where a call stands in place of a potency, no number is given. Another 26% or so got no clear call; they are omitted. Calls come from the whole dose curve; as a rule, active = well fitted inhibition curve with a large enough effect; inconclusive = small, poorly fitted or top-dose-only effect; inactive = flat fitted curve, though single readings scatter. This excerpt belongs to a sample that is enriched for actives.
# Assay: qHTS for Inhibitors of human tyrosyl-DNA phosphodiesterase 1 (TDP1): qHTS in cells in presence of CPT; note: nearly all actives have a fitted effect of over 55% in size
# Conditions: chicken DT40 Tdp1-/-;hTDP1 cells + 20 nM CPT, ATP luminescence, 48 h; series mostly up to 46.2 µM
# Outline: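 Cell growth measured by CellTiter-Glo luminescence after a minimum 48 h, 37 C compound exposure with 20 nM CPT in Tdp1-knockout DT40 cells stably expressing hTDP1, seeded 400/well; qHTS titration format.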
# Potency is the fitted concentration of half-maximal effect.
row,Compound,Potency
1,COc1ccc(S(=O)(=O)NC(C)c2ccccc2)cc1C(=O)N1CCCCC1 (stereo not given),inactive
2,Cc1nc2ccccn2c(=O)c1NC(=O)c1c(F)cccc1F,inactive
3,CCc1nn(CCCC(=O)Nc2ccc(C)cc2C)c(=O)c2cc3occc3n12,inactive
4,Cc1ccc(C(=O)Nc2ccc(OCc3cc(=O)n4c(C)csc4n3)cc2)cc1,inactive
5,COc1ccc(CCNC(=O)CCNS(=O)(=O)c2cc(Br)cnc2N)cc1OC,inactive
6,NNC(=O)c1ccc(COCC(F)(F)C(F)F)cc1,inactive
7,O=C1/C(=C\c2ccccc2Cl)SC(=S)N1CCC(=O)N1CCCc2ccccc21,6.51 µM (active)
8,Cn1c(=O)sc2cc(NS(=O)(=O)c3ccc(C(C)(C)C)cc3)ccc21,inactive
9,O=C(NNc1nc(N2CCCC2)nc(N2CCCC2)n1)c1ccccc1,inactive
10,COC(=O)Nc1ccc(S(=O)(=O)Nc2cc(OC)nc(OC)n2)cc1,inactive
11,CCCCNC(=O)N1CCCC(N(C)CCc2ccc(OC)c(OC)c2)C1 (stereo not given),inactive
12,Cn1c(-c2ccc(C(F)(F)F)cc2)cc2onc(-c3ccccc3)c2c1=O,inactive
13,Cc1cc(=O)c2ccc(NC(=O)c3ccccc3)cc2[nH]1,inactive
14,O=C(Cc1ccc(Br)cc1)NCCN1CCOCC1,inactive
15,CC(=O)Nc1ccc(C(=O)CSc2nnc(Cc3ccccc3)o2)cc1,inactive
16,N#Cc1c(NC(=O)c2ccc(N3CCOCC3)c([N+](=O)[O-])c2)sc2c1CCCC2,inactive
17,COc1cccc(NC(=O)NCc2ccc(F)cc2)c1,inactive
18,CCc1ccc(S(=O)(=O)NCC(O)COc2ccc(OC)cc2)cc1 (stereo not given),inactive
19,CCCCCCCCC(=O)NCCOc1ccccc1,inactive
20,Cc1nn(C)c(C)c1NS(=O)(=O)c1ccc(OC(F)(F)F)cc1,23.1 µM (active)
21,CCOC(=O)N1CCN(C(=O)C2CCN(c3ncnc4c3sc3cccc(F)c34)CC2)CC1,8.2 µM (active)
22,O=C(CCn1nnc2ccccc21)OCC(=O)c1ccc([N+](=O)[O-])cc1,inactive
23,CC1(C)N=C(N)NC(Nc2ccc(Cl)cc2)=N1,inactive
24,CCS(=O)(=O)N1Cc2ccccc2CC1C(=O)Nc1ccc(OC)cc1OC (stereo not given),inactive
25,Cc1cccc(NC(=O)COC(=O)c2ccccc2OCc2cccc(Br)c2)c1,17.8 µM (active)
